Reference: PubChem BioAssay AID1259343 (VanderVen Lab, College of Veterinary Medicine, Cornell …, 2017)
Screen size: about 6,200 compounds; about 2,900 (47%) were called active. The set was probably picked from earlier hits. The list shows a part of the results. Values without a mark were called inactive. No stated cut-off is given here; in the data, active means inhibition above about 50%; inactive means the rest.

assay: Mycobacterium tuberculosis growth inhibition, primary screen (AID 1259343); conditions: inhibition: at 10 µM, stronger effect = higher value; outcome: 10 uM

Row | Compound | inhibition
1 | Brc1ccccc1CSc1nnc(-c2ccc3c(c2)OCO3)o1 | 99.6% (active)
2 | CC1(Cc2ccccc2Cl)C(=O)Nc2c(Cl)ccc(Cl)c21 (configuration not stated) | 20.4%
3 | Cc1csc(NC(=O)c2ccc(COc3cccc4c3OC(C)(C)C4)cc2)n1 | 92.8% (active)
4 | Cc1cc(NC(=O)c2ccc(Cl)cc2)n(-c2nc3c(c(=O)[nH]2)CCC3)n1 | 101% (active)
5 | Cc1cc(-c2ccc(NC3=NCCCS3)cc2)nc2ccccc12 | 20.2%
6 | C=C(C)c1cccc(C(C)(C)NC(=O)Nc2ncccn2)c1 | -1.81%
7 | CC(C)N1C(=O)c2ccccc2NS1(=O)=O | 72.9% (active)
8 | O=C(CCNc1ccc(-c2ccccc2)cc1)N1CCn2cncc2C1 | 92.2% (active)
9 | Cc1cccn2c(NC(C)(C)CC(C)(C)C)c(-c3cccc(OC(=O)c4cccc5ccccc45)c3)nc12 | 9.87%
10 | N[C@@H](C(=O)O)[C@@H](O)[C@H](O)[C@H](O)CO | -6.84%
11 | Cc1nc(CCNC(=O)c2cc(COc3ccc4c(c3)CCCC4)on2)sc1C | 67.7% (active)
12 | CCNC(=O)NC(=O)CSc1nnc(Nc2ccc(C(C)C)cc2)s1 | 85% (active)
13 | N#Cc1ccc(C(=O)Nc2ccccc2N2CCCCCC2)cc1 | 39.7%
14 | N#Cc1ccc(OS(=O)(=O)c2ccc(F)cc2)cc1 | 29.4%
15 | COc1ccc(C(=O)Nc2cc(C3CC3)nn2-c2nc(C)c(C)c(=O)[nH]2)c(OC)c1 | 90% (active)
16 | Cc1cc(C)cc(NC(=O)CSc2nccn(-c3cccc(F)c3)c2=O)c1 | 66.8% (active)
17 | Cc1nc(SCc2nc3ccccc3o2)c2ccccc2n1 | 51.7% (active)
18 | O=C(c1cc(Br)cc(Br)c1)N1CCCCCC1 | -4.59%
19 | NC(=O)c1csc(C(=O)NC2CC2c2cccc(Cl)c2)c1 (configuration not stated) | 27.2%
20 | CCN(CC)c1cc(-c2ccccc2)nc(SCc2cccc(C(=O)O)c2)n1 | 8.57%
21 | CCOc1ccc(NC(=O)Cc2ccc(C)s2)cc1 | 59.7% (active)
22 | COc1ccc(NC(=O)Cc2ccccc2F)cc1Cl | 14.2%

Row | Compound | inhibition
23 | CC(C)(C)c1nc(COc2cccc3c2CCCC3O)no1 (configuration not stated) | 5.49%
24 | CN(CC(O)COCc1ccc2c(c1)OCO2)c1ncc(C(F)(F)F)cc1Cl (configuration not stated) | 78% (active)
25 | Cc1ccc(CSc2nc(CC(=O)NCc3cccs3)cs2)cc1 | 60.2% (active)
26 | COc1ccc(-c2csc(C(C#N)C(=O)CC3C=CCC3)n2)cc1 (configuration not stated) | 79.7% (active)
27 | Fc1cc(F)cc(Oc2ccc3c(C4CC4)noc3n2)c1 | 95.3% (active)
28 | Cc1cccc(N2CCN(c3ccc4nnc(C5CC5)n4n3)CC2)c1C | 85.7% (active)
29 | COC(=O)c1ccc(NS(=O)(=O)c2ccccc2Br)s1 | 43.4%
30 | CC(=O)CSc1ncnc2sc3c(c12)CCC(C)C3 (configuration not stated) | 2.69%
31 | O=c1oc2ccccc2c(O)c1C(c1ccc2c(c1)OCO2)c1c(O)c2ccccc2oc1=O | 54.4% (active)
32 | O=C(c1c(F)cccc1Cl)N1CCC(c2nc(-c3ccc(F)c(F)c3)no2)CC1 | 88.5% (active)
33 | c1ccc(-c2noc(CN3CCCC(c4ccccc4)C3)n2)cc1 (configuration not stated) | inactive
34 | COc1ccc(CC(N)c2csc(Nc3nncc4ccccc34)n2)cc1 (configuration not stated) | 91.7% (active)
35 | Cc1sc2nc(-c3ccco3)oc(=O)c2c1C | -5.77%
36 | CCCOC(=O)COc1ccc2c(oc(=O)c3ccccc32)c1C | 84% (active)
37 | O=c1cccnn1CCNS(=O)(=O)c1ccc(Cl)s1 | 99.9% (active)
38 | COc1ccc(/C=C/CN2CCN(c3cc(-n4cccn4)ncn3)CC2)cc1 | 89.8% (active)
39 | COC(=O)c1c(NC(=O)c2ccccc2Cl)sc2c1CCCC2 | 98.2% (active)
40 | O=C(COc1ccc(F)cc1)NCCc1ccc(OC(F)F)cc1 | 90.5% (active)
41 | CCCc1cc(=O)[nH]c(-n2nc(C)cc2NC(=O)c2ccc(Br)cc2)n1 | 99.8% (active)
42 | N#Cc1nc(NC(=O)C2CC2c2ccc(Br)cc2)[nH]c1C#N (configuration not stated) | 81.5% (active)
43 | OC(C#CCC(O)c1ccccc1)c1ccccc1 (configuration not stated) | 101% (active)
44 | COc1cc(C)c2c(=O)cc(-c3ccccc3)oc2c1 | 47.7%

Row | Compound | inhibition
45 | O=C(O[C@@H]1Cc2c(O)cc(O)cc2O[C@@H]1c1ccc(O)c(O)c1)c1cc(O)c(O)c(O)c1 | 78.4% (active)
46 | COc1ccc(OCCOc2ccc(Cl)c(C)c2)cc1 | 80.7% (active)
47 | COc1ccc(Br)cc1CN(C)CC(=O)Nc1cc(Cl)cc(Cl)c1 | -7.89%
48 | CC(NC(=O)CN1CCCCC1)c1ccc(F)cc1F (configuration not stated) | 51.7% (active)
49 | C=CCN(CC=C)C(=S)NC(=O)c1ccc(C)cc1 | 98.4% (active)
50 | NC(Cc1ccc(C(F)(F)F)cc1)c1csc(Nc2cnccn2)n1 (configuration not stated) | 53% (active)
51 | N#Cc1ccccc1-c1ccc(COc2coc(CN3CCN(C(=O)c4ccc([N+](=O)[O-])o4)CC3)cc2=O)cc1 | 102% (active)
52 | O=C1c2sc3nnc(-c4ccccc4)c(=O)n3c2C(=O)N1c1cccc(Cl)c1Cl | 90.4% (active)
53 | Cc1ccccc1-c1nnn(Cc2cc(=O)n3c(C)cccc3n2)n1 | 32.9%
54 | COC(=O)c1ccc(NC(=O)CCc2ccncc2)cc1C | 92.8% (active)
55 | Cc1cc(=O)[nH]c(-n2nc(C3CC3)cc2NC(=O)c2cc3ccccc3o2)n1 | -20.2%
56 | N#Cc1sc(-c2cccc(Cl)c2)cc1N | 42.5%
57 | Cc1cnc(CNC(=O)C2CC2c2ccc(F)c(F)c2)o1 (configuration not stated) | -29.9%
58 | COCCNC(=S)NN=C(C)c1ccc(Cl)s1 | 79.3% (active)
59 | CCCCOc1ccc(NC(=O)CC2CCCC2)cn1 | 99.4% (active)
60 | O=C1CCC(=O)N1c1ccc(-c2nc3sc4c(c3c(=O)o2)CCC4)cc1 | -4.37%
61 | Nc1ccc2c(c1)Cc1ccccc1-2 | 0.14%
62 | O=S(=O)(Oc1ccc2ccccc2c1Cl)N1CCCCC1 | 0.9%
63 | Fc1ccc(-c2noc3nc(OCc4ncccn4)ccc23)cc1 | 46%
64 | O=c1c(Cl)c(Oc2ccccc2)cnn1Cc1ccccc1 | 24.6%
65 | O=C(Nc1cccc(-c2cccc(Cl)c2)c1)C1CCN(C(=O)C2CC=CCC2)CC1 (configuration not stated) | 81.6% (active)
66 | COc1ccc(Nc2c([N+](=O)[O-])ccc3c2=NC2(CCCCC2)N=3)cc1 | 47.2%

Row | Compound | inhibition
67 | CC(C)(C#N)C(=O)Nc1cc(-c2ccccc2F)no1 | 88.7% (active)
68 | Cc1cc(OCCCn2cnc3ccccc32)ccc1[N+](=O)[O-] | 61.1% (active)
69 | COc1ccc2c(Cl)c(C(=O)O)sc2c1Cl | 19.7%
70 | CCOc1ccc(C2=NCC(CSc3n[nH]c(N)n3)S2)cc1 (configuration not stated) | 19.9%
71 | CCC(=O)Nc1sc2c(c1-c1nc3ccccc3s1)CCN(C)C2 | 30.1%
72 | CCC(=O)NCC1CN(c2ccc(OC)cc2)C(=O)O1 (configuration not stated) | 83% (active)
73 | O=C(Cc1cc(-c2cc3ccccc3o2)on1)Nc1cccc(F)c1 | 38.6%
74 | FC(F)Oc1ccc(NC(=S)Nc2ccc3cn[nH]c3c2)cc1 | -5.27%
75 | Cc1sc2nc(CSC3=NCCS3)[nH]c(=O)c2c1C | 49%
76 | N#Cc1ccc(OS(=O)(=O)c2cccc(F)c2)cc1 | 92.1% (active)
77 | CC1CC(OCC(O)CN2CCC(CN3C(=O)c4cccc5cccc(c45)C3=O)CC2)CC(C)(C)C1 (configuration not stated) | 90.1% (active)
78 | CC(C)Cn1c(CN(C)Cc2ncc[nH]2)nc2ccccc21 | 29.8%
79 | O=[N+]([O-])c1ccc(NN=C2CCCCCCC2)cc1 | 88.4% (active)
80 | COc1ccc(Br)cc1C=Cc1ccc2cccc(O)c2n1 | 17.6%
81 | CCc1c(C)nc(-n2nc(C)cc2NC(=O)c2cc(=O)c3ccccc3o2)[nH]c1=O | 101% (active)
82 | CCOC(=O)C1=C(C)N=c2s/c(=C/c3cccc([N+](=O)[O-])c3)c(=O)n2C1c1ccccc1F (configuration not stated) | -21.3%
83 | Cc1cccc(C)c1NC(=O)C[N+](C)(C)C | 65.2% (active)
84 | O=C(CC1CCCC1)Nc1ccc(S(=O)(=O)C(F)F)cc1 | 11.8%
85 | COc1ccc2c(c1)CC(c1nc(Cc3ccc(F)cc3)no1)CO2 (configuration not stated) | 63.1% (active)
86 | Cc1ccc(CSc2ncnc3c2nnn3Cc2ccccc2)cc1 | -28.1%
87 | Cc1ccn2c(=O)nc(SCc3ccc(F)cc3)nc2c1 | 1.46%
88 | CCCN1CCCc2cc(CCNS(=O)(=O)Cc3cccc(C)c3)ccc21 | 31.9%

Row | Compound | inhibition
89 | Cc1cc(=O)[nH]c(-n2nc(C3CC3)cc2NC(=O)c2ccc(C(F)(F)F)cc2)n1 | 99.9% (active)
90 | C(=NC1=NN(c2ccccc2)CC1)N1CCCCCC1 | -7.42%
91 | Nc1ccc(F)cc1-c1nc(CCOc2ccccc2)no1 | 74.1% (active)
92 | Cc1csc(NC(=O)C(C)Oc2cccc(Cl)c2)n1 (configuration not stated) | 81.2% (active)
93 | O=c1ccc(-c2cccc([N+](=O)[O-])c2)nn1Cc1c(F)cccc1Cl | 21.1%
94 | O=c1[nH]cc(CNCc2ccccc2)c(=O)[nH]1 | 101% (active)
95 | Cc1nc2sc3c(c2c(=O)o1)CCCCC3 | 102% (active)
96 | O=c1c(Cl)c(Cl)cnn1CCOc1ccc(Br)cc1 | 33.5%
97 | Cc1cccc(OCCC(=O)Nc2ccc3c(c2)oc(=O)n3C)c1C | 15.8%
98 | CC(NS(=O)(=O)c1ccc(Cl)cc1)C1CC2CCC1C2 (configuration not stated) | -15.9%
99 | CCCc1cc(=O)[nH]c(-n2nc(C)cc2NC(=O)Cc2ccc(OCC)cc2)n1 | -19.4%
100 | O=[N+]([O-])c1cnc(Nc2ccc(O)cc2)c([N+](=O)[O-])c1 | inactive
101 | Cc1cc(=O)[nH]c2sc(C(=O)Nc3ccc(Br)cc3)c(N)c12 | 79.5% (active)
102 | Cn1nc2c(c1NC(=O)c1ccc(Cc3ccccc3)cc1)CCC2 | 83.6% (active)
103 | CCCn1ncc(CN2CCOC(c3ccc(Cl)c(Cl)c3)C2)c1C (configuration not stated) | 7.23%
104 | S=C(NCC1CCCO1)N1CCc2ccccc2C1 (configuration not stated) | 19.9%
105 | Cc1ccc(-c2csc3nc(C4CC4)[nH]c(=O)c23)c(C)c1 | 6.81%
106 | CC(C)c1ccc(-c2csc3ncn(-n4cccc4)c(=O)c23)cc1 | 12.8%
107 | Clc1c(CSc2nc3ccccc3s2)nc2ncccn12 | 77.3% (active)
